Screening results deposited in PubChem BioAssay by several laboratories.
E coli Lon inh: inhibits E. coli Lon protease. purified E. coli Lon protease, fluorescence polarization. P0A9M0. inhibition, % at 7.94 µM. 360,000 compounds, 0.42% hits; in the data active = inhibition above about 13%, passing the limit was not always enough;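 note: 0% = enzyme with probe and DMSO and 100% = no enzyme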
MCL1 BIM primary: MCL1-BIM-BH3 interaction inhibition (human). Q07820. GST-MCL1 / FITC-Bim-BH3 fluorescence polarization. inhibition, % at 10.9 µM. 320,000 compounds, 0.68% hits;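 active = inhibition above the mean inhibition of all tested compounds plus 3 SD, set per campaign, cut at about 40% in these data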;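 note: 0% = DMSO wells and 100% = unlabeled Bim-BH3 peptide control; higher means more loss of mP so more displacement of Bim peptide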
Target sequence (Q07820 whole entry, looked up): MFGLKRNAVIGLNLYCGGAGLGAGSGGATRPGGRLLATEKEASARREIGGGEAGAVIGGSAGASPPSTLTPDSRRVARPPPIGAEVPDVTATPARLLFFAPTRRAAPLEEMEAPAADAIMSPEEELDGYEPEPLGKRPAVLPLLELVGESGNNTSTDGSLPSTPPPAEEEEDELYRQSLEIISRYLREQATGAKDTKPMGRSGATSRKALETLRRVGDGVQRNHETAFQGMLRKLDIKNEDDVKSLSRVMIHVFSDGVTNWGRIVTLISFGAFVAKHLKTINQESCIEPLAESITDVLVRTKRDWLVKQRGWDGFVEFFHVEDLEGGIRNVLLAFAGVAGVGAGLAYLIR
EBV gp42 block: EBV gp42 inhibition; Fluorescence polarization binding assay, mP read-out; inhibition, % (tested at 21.74 µM); Q1HVG2; 220,000 compounds, 0.42% hits; AID 1085; in the data active = inhibition above about 50%
Bcl-xL primary: inhibitors of human Bcl-xL. GST-Bcl-xL / FITC-Bim BH3 peptide fluorescence polarization. AID 2129. 320,000 compounds, 0.7% hits. inhibition, % at 10.9 µM;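 active = inhibition above the mean of all tested compounds plus 3 SD, cutoff set per campaign, cut at about 30% in these data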;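 note: 0% = DMSO wells and 100% = unlabeled Bim-BH3 peptide competitor; inhibitors lower millipolarization by displacing the labeled peptide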
Target sequence (Q07817 whole entry, looked up): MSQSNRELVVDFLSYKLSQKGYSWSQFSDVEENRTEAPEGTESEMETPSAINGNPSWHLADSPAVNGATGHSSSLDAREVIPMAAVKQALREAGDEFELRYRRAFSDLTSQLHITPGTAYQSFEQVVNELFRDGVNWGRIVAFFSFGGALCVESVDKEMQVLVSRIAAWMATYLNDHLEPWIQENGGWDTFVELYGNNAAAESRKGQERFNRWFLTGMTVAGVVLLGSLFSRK
MEX-5 binding: C. elegans MEX-5 TCR-2 RNA binding activity | activity score (negative = inhibition of binding), % at 10 µM | Q9XUB2 | MEX-5/FITC-TCR2 RNA binding, fluorescence polarization; hits give low values | 300,000 compounds, 0.38% hits;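 active = inhibition past about -25% in most replicates, and total fluorescence under double the plate's negative control median, limit read from the data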;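 note: 0% = DMSO and -100% = 5 µM competing unlabeled TCR2 RNA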
GLD-1 TGE inh: GLD-1-TGE RNA interaction inhibition (C. elegans). inhibition, % at 5.96 µM. AID 2280. 320,000 compounds, 0.44% hits. purified GLD-1 + fluorescein TGE RNA, fluorescence polarization. Q17339;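 active = percent inhibition above a per-plate cutoff, the plate mean of test compounds plus 3 SD, cut at about 30% in these data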;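 note: 0% = DMSO wells with GLD-1 and probe and 100% = wells lacking GLD-1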
BCLXL inh confirm: counter-screen for MCL1 inhibitors: confirmation of human Bcl-xL inhibitors; shares compounds with MCL1 BIM primary; GST-Bcl-xL / FITC-Bim BH3 peptide FP binding; inhibition, % at 10.9 µM; 1,700 compounds, 54% hits; AID 2166;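 active = inhibition above a cutoff equal to the mean inhibition of all tested compounds plus 3 SD, cut at about 30% in these data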;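 note: 0% = DMSO wells and 100% = unlabeled Bim BH3 control peptide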
MCL1 inh confirm: MCL1-BIM-BH3 interaction inhibition, confirmation; shares compounds with MCL1 BIM primary; GST-MCL1 / FITC-Bim-BH3 fluorescence polarization; inhibition, % at 10.9 µM; 1,700 compounds, 61% hits;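 active = inhibition above the average of all tested compounds plus 3 SD, cut at about 40% in these data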;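 note: 0% = DMSO wells and 100% = unlabeled Bim-BH3 control peptide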
Active calls of the source: *; ? = inconclusive; nt = no result shown. An excerpt weighted towards active compounds, which were near 1.5% of everything screened.

SMILES	E coli Lon inh	MCL1 BIM primary	EBV gp42 block	Bcl-xL primary	MEX-5 binding	GLD-1 TGE inh	BCLXL inh confirm	MCL1 inh confirm
Cc1c(NS(=O)(=O)c2cc(C(=O)NCCN(C)C)ccc2Cl)c(=O)n(-c2ccccc2)n1C	-7	75*	nt	17	2	-7	7	11
Cc1cc2n(c1)CCn1c(C)ccc1-2	nt	99*	-16	78*	0	21	92*	135*
CC1(C)CC(=O)C2=C(C1)OC(N)=C(C#N)C21CCN(Cc2ccccc2)CC1	-3	73*	6	74*	-15	30	63*	70*
O=C(COc1cccnc1[N+](=O)[O-])Nc1c(Cl)cccc1Cl	6	nt	nt	nt	nt	3	nt	nt
COc1cccc(C(N)c2nc(-c3csc4ccccc34)cs2)c1 (configuration not stated)	-5	nt	nt	nt	nt	nt	nt	nt
CC(/C=N/NC(=O)c1nnn(-c2nonc2N)c1C(C)C)=C\c1ccco1	-2	-1	nt	1	1	3	nt	nt
COc1ccccc1/C=C(\C#N)C(=O)Nc1ccc(S(N)(=O)=O)cc1	-4	-5	5	4	0	-10	nt	nt
CCN1C=CC2=C(C#N)C(N)C(C#N)(C#N)C(c3ccccc3C(F)(F)F)C2C1 (configuration not stated)	5	110*	34	106*	-32*	76*	50*	64*
O=C(O)c1cc(N=Nc2c(O)ccc3ccccc23)cc(C(=O)O)c1	3	nt	-26	nt	nt	nt	nt	nt
COc1ccc(NC(=O)c2ccc(-c3nn(C)c(=O)c4ccccc34)cc2)cc1	-2	45*	-2	16	-2	5	-4	-7
Cc1cccc(NC(=O)CCc2ccc(N3C(N)=NC(N)=NC3(C)C)cc2)c1	16	nt	nt	nt	nt	nt	nt	nt
O=C(Nc1cccc2c1CCCC2)c1cc(C2CCCCN2C(=O)c2cccs2)on1 (configuration not stated)	-2	nt	nt	nt	nt	nt	nt	nt
CN1OC[C@@H]2CN(S(=O)(=O)c3ccccc3)[C@H](c3ccc(-n4ccnc4)cc3)C[C@@H]21	-2	nt	nt	nt	nt	nt	nt	nt
COc1ccc(/C=N/NC(=O)COc2cccc3ccccc23)c(C(=O)O)c1OC	3	54*	-3	6	0	-5	10	23
O=C(COC(=O)Cn1cnc2ccccc21)Nc1ccc(F)c(F)c1	-3	nt	nt	nt	nt	2	nt	nt
N#CC(CCc1ccccc1[N+](=O)[O-])(CCc1ccccc1[N+](=O)[O-])C(N)=O	2	nt	nt	nt	nt	nt	nt	nt
CCn1ccc(C(=O)Nc2ncc(C)s2)n1	10	6	nt	5	-1	3	nt	nt
Cc1cccn2c(=O)c(C=O)c(N3CCN(c4ccccc4)CC3)nc12	5	60*	11	37*	-9	0	39*	49*
CC1CCc2c(sc3nc(C(C)(C)C)nc(N4CCN(C(=O)CCl)CC4)c23)C1 (configuration not stated)	5	10	nt	6	-2	0	nt	nt
CCCCC1=CC2=C(c3ccco3)C(=O)C(C)(OC(=O)c3ccc(OC)cc3)C(=O)C2=CN1c1ccccc1 (configuration not stated)	10	50*	3	49*	1	44*	2	-10
O=[N+]([O-])c1cccc(C2CC(c3ccccc3)=NN2c2ccccc2)c1 (configuration not stated)	-4	-2	nt	4	1	2	nt	nt
O=C(NCCc1ccccc1F)C1CCC(=O)N(Cc2ccc(Cl)cc2)C1 (configuration not stated)	6	0	nt	5	-3	-3	nt	nt
CCCCCCCCOc1ccc(C2OC34CCCCC3C(C#N)(C#N)C2(C#N)C(=N)O4)cc1 (configuration not stated)	27*	180*	-5	157*	-87*	107*	107*	124*
CNc1ccccc(-c2ccc3cc4c(cc3n2)OCO4)c1=O	12	114*	17	91*	-13	14	34*	33
COc1ccc(Cc2nnc(NC(=O)Cc3cccs3)s2)cc1OC	-10	73*	68*	10	2	-5	25	80*
SMILES	E coli Lon inh	MCL1 BIM primary	EBV gp42 block	Bcl-xL primary	MEX-5 binding	GLD-1 TGE inh	BCLXL inh confirm	MCL1 inh confirm
COc1ccc(Br)cc1/C=c1\sc2nc(-c3ccco3)nn2c1=O	-21	80*	nt	40*	2	-18	9	50*
CCc1cc[n+](-c2nc3ccccc3nc2[N-]S(=O)(=O)c2ccc(Br)s2)cc1	12	94*	58*	83*	?	25	71*	87*
N#CC1=C(N)n2c(s/c(=C\c3ccco3)c2=O)=C(C#N)C1c1ccco1 (configuration not stated)	-18	55*	-3	44*	-12	7	104*	150*
CN(C)C(=O)N1CCN(C(=O)N2CCOCC2)CC1	-7	139*	-16	158*	1	101*	3	7
CCCCN(C(=O)C1=COCCO1)c1c(N)n(CCC)c(=O)[nH]c1=O	-1	11	nt	12	-2	10	nt	nt
Cc1ccc(-c2csc(-c3c[nH]c4ccccc34)n2)c(C)c1	4	89*	12	4	1	8	1	-1
CC1(OC(=O)c2ccc(Cl)nc2)C(=O)C=C2C=C(c3ccc(C#N)cc3)OC=C2C1=O (configuration not stated)	nt	17	nt	19	?	17	nt	nt
COc1ccccc1N(CC(=O)NC1CCCC1)C(=O)c1csnn1	5	69*	4	3	1	-3	7	3
CC(C)NC(=O)c1cc(C2CCCCN2C(=O)OCCF)on1 (configuration not stated)	7	nt	nt	nt	nt	nt	nt	nt
CC1(O)C(=O)C=C2C=C(c3ccc(C#N)cc3)OC=C2C1=O (configuration not stated)	nt	47*	nt	8	1	8	13	40*
Cc1ccccc1OC(=O)c1cccnc1	6	nt	nt	nt	2	nt	nt	nt
CC(=O)Nc1ccc2cc3ccc(NC(C)=O)cc3nc2c1	6	63*	105*	60*	-36*	-3	156*	195*
O=C(C1=C(O)C(=O)N(CC2CCCO2)C1c1ccccc1F)c1ccco1 (configuration not stated)	-5	-1	nt	1	2	6	nt	nt
O=C(NCCc1ccccc1)c1ccc2nc(-c3ccco3)c(-c3ccco3)nc2c1	3	40*	55*	29	-1	8	42*	75*
Oc1ccc(/C=N/Nc2cc(N3CCCC3)nc(N3CCCC3)n2)cc1O	0	48*	-8	18	-3	12	15	14
O=[N+]([O-])c1ccc(Cl)c(C[n+]2cccc3ccccc32)c1	-79	-14	nt	-5	5	-38	nt	nt
COc1cccc(NC(=O)CN(C)C(=O)c2cccnc2Sc2ccc(C)c(C)c2)c1	-2	1	nt	4	1	2	nt	nt
CCN(CC)c1ccc(/C=C(\C#N)C(=O)NCc2ccccc2)cc1	-178	-11	-8	-3	-3	-42	nt	nt
